Settings in all cases: treatment time: 24 h
In assay [1] the test system is A549-ACTB-RAB5A. Kind of assay: lowest phenotypically active concentration; higher = less potent. Put shortly:
(§1)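 The reporter lines, fifteen in total and built by gene editing in A549, HepG2 and WPMY1 cells, used BFP for segmentation alongside GFP and RFP/FusionRed markers. Each was treated at 0.3, 1, 3 or 9 µM for 24 h in four wells and then imaged live, with live-cell features normalised to solvent control wells. Deviation meant ≥3 of 4 wells beyond the 95th percentile of control Euclidean distances; reproducibility meant a median replicate Pearson correlation above the 95th percentile of non-replicates. Only conditions meeting both were scored as phenotypically active.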

Assay [2] deals with A549-GM130-SQSTM1. The description is as above. Put shortly: as §1
Assay [3] deals with HepG2-ACTB-RAB5A. Described as above. The method, boiled down: as §1
For assay [4], the system named is WPMY1-ACTB-RAB5A. The description is as above. Put shortly:
as §1

The test system of assay [5] is WPMY1-GM130-SQSTM1. The assay is described as above. Put shortly:
as §1

Assay [6] relates to A549-ACTB-RAB5A. Briefly: phenotypically active (imaging signature differs from DMSO and reproducible) at any of 0.3-9 uM (binary (1 = active, 0 = inactive)); higher = active. Put shortly:
as §1

A further assay has as its system A549-CANX-COX4. Described as above. Put shortly:
as §1

Assay [7] deals with A549-GM130-SQSTM1. The description is as above. The method, boiled down: as §1
A further assay has as its system A549-TP53BP1-CLTA. The description is as above. Put shortly: as §1
Another assay relates to A549-TUBA1B-RELA. The description is as above. The method, boiled down:
as §1

Assay [8] has as its system HepG2-ACTB-RAB5A. The assay is described as above. The method, boiled down:
as §1

The test system of a further assay is HepG2-CANX-COX4. Described as above. The method, boiled down: as §1
For a further assay, the system named is HepG2-GM130-SQSTM1. Described as above. The method, boiled down: as §1
For a further assay, the system named is HepG2-TP53BP1-CLTA. The assay is described as above. Put shortly:
as §1

A further assay has as its system HepG2-TUBA1B-RELA. The assay is described as above. Put shortly:
as §1

Assay [9] has as its system WPMY1-ACTB-RAB5A. Described as above. Put shortly:
as §1

Another assay relates to WPMY1-CANX-COX4. Described as above. The method, boiled down:
as §1

Assay [10] has as its system WPMY1-GM130-SQSTM1. Described as above. Put shortly:
as §1

A further assay has as its system WPMY1-TP53BP1-CLTA. The description is as above. The method, boiled down: as §1
For a further assay, the system named is WPMY1-TUBA1B-RELA. Described as above. The method, boiled down:
as §1

`CC1=C(/C=C/C(C)=C\C=C\C(C)=C\C(=O)O)C(C)(C)CCC1` [tretinoin]: the “lowest phenotypically active concentration” value in the assay on A549-ACTB-RAB5A [1] was 3 µM; with A549-GM130-SQSTM1 [2], 3 µM; in the assay on HepG2-ACTB-RAB5A [3], 1 µM; in the assay on WPMY1-ACTB-RAB5A [4] it was 1 µM; in the assay with WPMY1-GM130-SQSTM1 [5], at most 0.3 µM. Moreover, the phenotypically active was 1 (active) in the assay on A549-ACTB-RAB5A [6]; 0 (inactive) in the assay with A549-CANX-COX4; 1 (active) with A549-GM130-SQSTM1 [7]; 0 (inactive) in the assay on A549-TP53BP1-CLTA; 1 (active) in the assay with A549-TUBA1B-RELA; 1 (active) in the assay with HepG2-ACTB-RAB5A [8]. Moreover, the phenotypically active was 1 (active) with HepG2-CANX-COX4; 1 (active) in the assay with HepG2-GM130-SQSTM1; 0 (inactive) in the assay with HepG2-TP53BP1-CLTA; 0 (inactive) in the assay with HepG2-TUBA1B-RELA; 1 (active) with WPMY1-ACTB-RAB5A [9]; 1 (active) in the assay with WPMY1-CANX-COX4. Also, the phenotypically active in the assay on WPMY1-GM130-SQSTM1 [10], with WPMY1-TP53BP1-CLTA and in the assay on WPMY1-TUBA1B-RELA was 1 (active) throughout.

As for `O=C(Nc1nc2cc(C(F)(F)F)cc(NC3CC3)n2n1)c1cccnc1`, the “lowest phenotypically active concentration” value in the assay with A549-ACTB-RAB5A [1], in the assay with A549-GM130-SQSTM1 [2] and in the assay on WPMY1-ACTB-RAB5A [4] was 3 µM in each case. Besides, the phenotypically active was 1 (active) with A549-ACTB-RAB5A [6]; 0 (inactive) in the assay with A549-CANX-COX4; 1 (active) with A549-GM130-SQSTM1 [7]; 0 (inactive) with A549-TP53BP1-CLTA; 1 (active) with A549-TUBA1B-RELA; 0 (inactive) with HepG2-ACTB-RAB5A [8]. The phenotypically active was 1 (active) in the assay with HepG2-CANX-COX4; 0 (inactive) in the assay with HepG2-GM130-SQSTM1; 1 (active) in the assay on HepG2-TP53BP1-CLTA; 1 (active) in the assay on HepG2-TUBA1B-RELA; 1 (active) in the assay with WPMY1-ACTB-RAB5A [9]; 1 (active) with WPMY1-CANX-COX4. In addition, the phenotypically active in the assay on WPMY1-GM130-SQSTM1 [10] is 0 (inactive); in the assay on WPMY1-TP53BP1-CLTA, 1 (active); in the assay on WPMY1-TUBA1B-RELA, 0 (inactive).

`CN1CCC(CN2c3ccccc3Sc3ccccc32)C1` (stereo unspecified) [methdilazine]: the “lowest phenotypically active concentration” value in the assay with A549-ACTB-RAB5A [1] came out at 9 µM; in the assay with A549-GM130-SQSTM1 [2] it was 3 µM; in the assay on HepG2-ACTB-RAB5A [3] it was 9 µM; in the assay on WPMY1-ACTB-RAB5A [4], 9 µM; in the assay with WPMY1-GM130-SQSTM1 [5], 3 µM. The phenotypically active was 1 (active) in the assay on A549-ACTB-RAB5A [6]; 0 (inactive) in the assay with A549-CANX-COX4; 1 (active) with A549-GM130-SQSTM1 [7]; 0 (inactive) in the assay with A549-TP53BP1-CLTA; 1 (active) with A549-TUBA1B-RELA; 1 (active) in the assay on HepG2-ACTB-RAB5A [8]. In addition, the phenotypically active in the assay with HepG2-CANX-COX4 is 0 (inactive); in the assay on HepG2-GM130-SQSTM1, 1 (active); in the assay with HepG2-TP53BP1-CLTA, 1 (active); with HepG2-TUBA1B-RELA, 1 (active); in the assay on WPMY1-ACTB-RAB5A [9] it was 1 (active); in the assay on WPMY1-CANX-COX4 it was 1 (active). Further, the phenotypically active in the assay with WPMY1-GM130-SQSTM1 [10], with WPMY1-TP53BP1-CLTA and with WPMY1-TUBA1B-RELA was 1 (active) in each case.

Turning to `CC(CN1c2ccccc2Sc2ccccc21)N(C)C` (stereo unspecified) [promethazine], the “lowest phenotypically active concentration” value with A549-ACTB-RAB5A [1], in the assay with A549-GM130-SQSTM1 [2], in the assay with HepG2-ACTB-RAB5A [3], with WPMY1-ACTB-RAB5A [4] and in the assay on WPMY1-GM130-SQSTM1 [5] was 9 µM in each case. The phenotypically active with A549-ACTB-RAB5A [6] was 1 (active); in the assay with A549-CANX-COX4, 0 (inactive); in the assay with A549-GM130-SQSTM1 [7], 1 (active); in the assay on A549-TP53BP1-CLTA, 0 (inactive); in the assay on A549-TUBA1B-RELA, 1 (active); with HepG2-ACTB-RAB5A [8], 1 (active). For the same compound, the phenotypically active is 0 (inactive) in the assay on HepG2-CANX-COX4; 1 (active) with HepG2-GM130-SQSTM1; 1 (active) in the assay with HepG2-TP53BP1-CLTA; 1 (active) in the assay on HepG2-TUBA1B-RELA; 1 (active) in the assay with WPMY1-ACTB-RAB5A [9]; 0 (inactive) with WPMY1-CANX-COX4. The phenotypically active with WPMY1-GM130-SQSTM1 [10], in the assay with WPMY1-TP53BP1-CLTA and with WPMY1-TUBA1B-RELA was 1 (active) throughout.

With `COCCCC/C(=N/OCCN)c1ccc(C(F)(F)F)cc1` [fluvoxamine], the “lowest phenotypically active concentration” value in the assay on A549-ACTB-RAB5A [1], in the assay with A549-GM130-SQSTM1 [2] and with WPMY1-ACTB-RAB5A [4] was 9 µM each time. Moreover, the phenotypically active was 1 (active) with A549-ACTB-RAB5A [6]; 0 (inactive) in the assay with A549-CANX-COX4; 1 (active) in the assay with A549-GM130-SQSTM1 [7]; 0 (inactive) with A549-TP53BP1-CLTA; 1 (active) with A549-TUBA1B-RELA; 0 (inactive) in the assay with HepG2-ACTB-RAB5A [8]. Further, the phenotypically active with HepG2-CANX-COX4 is 0 (inactive); in the assay with HepG2-GM130-SQSTM1 it was 0 (inactive); with HepG2-TP53BP1-CLTA, 1 (active); in the assay with HepG2-TUBA1B-RELA it was 1 (active); in the assay on WPMY1-ACTB-RAB5A [9], 1 (active); in the assay on WPMY1-CANX-COX4, 0 (inactive). For the same compound, the phenotypically active in the assay on WPMY1-GM130-SQSTM1 [10], in the assay on WPMY1-TP53BP1-CLTA and with WPMY1-TUBA1B-RELA was 0 (inactive) in each case.

Source of the values: the supplement of paper PMC7411054.
